Measured values as given in the supplement of paper PMC8728848.
About 410 targets per protein were measured; listed, in parts, are those with the strongest signals and a random draw of the rest.

Columns and labels:
Experiment in all cases: glycan array binding signal (z-score within array); higher = stronger binding
Conditions in all cases: glycan notation: IUPAC condensed, linker removed
[1] = biological target: Fuc(a1-2)Gal(b1-3)GlcNAc(b1-2)Man(a1-3)[Fuc(a1-2)Gal(b1-3)GlcNAc(b1-2)Man(a1-6)]Man(b1-4)GlcNAc(b1-4)GlcNAc
Outline: (§1)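 Arrays were curated from the Consortium for Functional Glycomics database, 3228 in total, and kept only where the protein sequence was available. Binding is expressed as a within-array Z-score. This score was averaged across arrays of the same protein sequence at different concentrations or buffers and across linkers, and negative values can be read as non-binding.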

Fuc(a1-2)Gal(b1-4)Glc6S = biological target: Fuc(a1-2)Gal(b1-4)Glc6S
Outline: as §1

[2] = biological target: Fuc(a1-2)Gal(b1-4)GlcNAc(b1-3)Gal(b1-4)GlcNAc
Outline: as §1

[3] = biological target: Fuc(a1-2)Gal(b1-4)GlcNAc(b1-3)GalNAc
Outline: as §1

[4] = biological target: Fuc(a1-2)Gal(b1-4)GlcNAc(b1-3)[Fuc(a1-2)Gal(b1-4)GlcNAc(b1-6)]GalNAc
Outline: as §1

[5] = biological target: Fuc(a1-2)Gal(b1-4)GlcNAc(b1-3)[Fuc(a1-3)[Gal(b1-4)]GlcNAc(b1-6)]Gal(b1-4)Glc
Outline: as §1

[6] = biological target: Fuc(a1-2)Gal6S(b1-3)GlcNAc6S
Outline: as §1

Fuc(a1-2)Gal6S(b1-4)Glc = biological target: Fuc(a1-2)Gal6S(b1-4)Glc
Outline: as §1

Fuc(a1-2)[Gal(a1-3)]Gal = biological target: Fuc(a1-2)[Gal(a1-3)]Gal
Outline: as §1

[7] = biological target: Fuc(a1-2)[GalNAc(a1-3)]Gal
Outline: as §1

[8] = biological target: Fuc(a1-2)[GalNAc(a1-3)]Gal(b1-3)GalNAc(a1-3)[Fuc(a1-2)]Gal(b1-4)GlcNAc
Outline: as §1

[9] = biological target: Fuc(a1-3)[Gal(b1-4)]GlcNAc(b1-3)Gal(b1-3)[Fuc(a1-4)]GlcNAc
Outline: as §1

[10] = biological target: Fuc(a1-3)[Gal(b1-4)]GlcNAc(b1-3)Gal(b1-4)[Fuc(a1-3)]GlcNAc
Outline: as §1

[11] = biological target: Fuc(a1-3)[Gal(b1-4)]GlcNAc(b1-6)GalNAc
Outline: as §1

[12] = biological target: Fuc(a1-3)[GalNAc(b1-4)]GlcNAc
Outline: as §1

Gal(a1-2)Gal = biological target: Gal(a1-2)Gal
Outline: as §1

Gal(a1-3)Gal(b1-3)GlcNAc = biological target: Gal(a1-3)Gal(b1-3)GlcNAc
Outline: as §1

Gal(b1-3)Gal(b1-4)GlcNAc = biological target: Gal(b1-3)Gal(b1-4)GlcNAc
Outline: as §1

[13] = biological target: Gal(b1-3)GlcNAc(b1-3)Gal(b1-3)GlcNAc
Outline: as §1

[14] = biological target: Gal(b1-3)GlcNAc(b1-3)Gal(b1-4)GlcNAc(b1-3)Gal(b1-4)GlcNAc(b1-2)[Gal(b1-3)GlcNAc(b1-3)Gal(b1-4)GlcNAc(b1-3)Gal(b1-4)GlcNAc(b1-6)]Man(a1-6)[Gal(b1-3)GlcNAc(b1-3)Gal(b1-4)GlcNAc(b1-3)Gal(b1-4)GlcNAc(b1-2)Man(a1-3)]Man(b1-4)GlcNAc(b1-4)[Fuc(a1-6)]GlcNAc
Outline: as §1

[15] = biological target: Gal(b1-3)[Fuc(a1-4)]GlcNAc(b1-2)Man
Outline: as §1

[16] = biological target: Gal(b1-3)[Fuc(a1-4)]GlcNAc(b1-2)Man(a1-3)[Gal(b1-3)[Fuc(a1-4)]GlcNAc(b1-2)Man(a1-6)]Man(b1-4)GlcNAc(b1-4)[Fuc(a1-6)]GlcNAc
Outline: as §1

[17] = biological target: Gal(b1-3)[Fuc(a1-4)]GlcNAc(b1-6)GalNAc
Outline: as §1

[18] = biological target: Gal(b1-3)[Neu5Ac(a2-6)]GlcNAc(b1-4)Gal(b1-4)Glc
Outline: as §1

[19] = biological target: Gal(b1-3)[Neu5Ac(b2-6)]GalNAc
Outline: as §1

[20] = biological target: Gal(b1-4)GlcNAc(b1-3)Gal(b1-4)Glc
Outline: as §1

[21] = biological target: Gal(b1-4)GlcNAc(b1-3)Gal(b1-4)GlcNAc(b1-3)Gal(b1-4)GlcNAc(b1-3)Gal(b1-4)GlcNAc(b1-3)Gal(b1-4)GlcNAc(b1-2)Man(a1-3)[Gal(b1-4)GlcNAc(b1-3)Gal(b1-4)GlcNAc(b1-3)Gal(b1-4)GlcNAc(b1-3)Gal(b1-4)GlcNAc(b1-3)Gal(b1-4)GlcNAc(b1-2)Man(a1-6)]Man(b1-4)GlcNAc(b1-4)GlcNAc
Outline: as §1

[22] = biological target: Gal3S(b1-4)[Fuc(a1-3)]Glc6S
Outline: as §1

Gal6S(b1-4)GlcNAc6S = biological target: Gal6S(b1-4)GlcNAc6S
Outline: as §1

GalNAc3S(b1-4)GlcNAc = biological target: GalNAc3S(b1-4)GlcNAc
Outline: as §1

GalNAc6S(b1-4)GlcNAc = biological target: GalNAc6S(b1-4)GlcNAc
Outline: as §1

[23] = biological target: Glc(a1-4)Glc(a1-4)Glc(a1-4)Glc
Outline: as §1

Glc(a1-6)Glc(a1-6)Glc = biological target: Glc(a1-6)Glc(a1-6)Glc
Outline: as §1

[24] = biological target: Glc(a1-6)Glc(a1-6)Glc(a1-6)Glc
Outline: as §1

GlcA(b1-6)Gal = biological target: GlcA(b1-6)Gal
Outline: as §1

[25] = biological target: GlcNAc(b1-3)Gal(b1-4)GlcNAc(b1-3)Gal(b1-4)GlcNAc(b1-3)Gal(b1-4)GlcNAc(b1-3)Gal(b1-4)GlcNAc(b1-2)Man(a1-3)[GlcNAc(b1-3)Gal(b1-4)GlcNAc(b1-3)Gal(b1-4)GlcNAc(b1-3)Gal(b1-4)GlcNAc(b1-3)Gal(b1-4)GlcNAc(b1-2)Man(a1-6)]Man(b1-4)GlcNAc(b1-4)[Fuc(a1-6)]GlcNAc
Outline: as §1

[26] = biological target: GlcNAc(b1-3)Gal(b1-4)GlcNAc(b1-3)[GlcNAc(b1-3)Gal(b1-4)GlcNAc(b1-3)]GalNAc
Outline: as §1

GlcNAc(b1-3)Man = biological target: GlcNAc(b1-3)Man
Outline: as §1

[27] = biological target: Man(a1-2)Man(a1-2)Man(a1-6)[Man(a1-3)]Man
Outline: as §1

[28] = biological target: Man(a1-2)Man(a1-6)[Man(a1-3)]Man(a1-6)[Man(a1-2)Man(a1-2)Man(a1-3)]Man
Outline: as §1

Man(a1-3)[Man(a1-6)]Man = biological target: Man(a1-3)[Man(a1-6)]Man
Outline: as §1

[29] = biological target: Man(a1-3)[Man(a1-6)]Man(a1-6)[Man(a1-2)Man(a1-3)]Man(b1-4)GlcNAc(b1-4)GlcNAc
Outline: as §1

[30] = biological target: Neu5Ac(a2-3)Gal(b1-3)[Fuc(a1-4)]GlcNAc(b1-3)Gal(b1-4)[Fuc(a1-3)]GlcNAc
Outline: as §1

[31] = biological target: Neu5Ac(a2-3)Gal(b1-4)GlcNAc
Outline: as §1

[32] = biological target: Neu5Ac(a2-3)Gal(b1-4)GlcNAc(b1-3)Gal(b1-4)GlcNAc(b1-3)Gal(b1-4)GlcNAc
Outline: as §1

[33] = biological target: Neu5Ac(a2-3)Gal6S(b1-4)[Fuc(a1-3)]GlcNAc
Outline: as §1

[34] = biological target: Neu5Ac(a2-6)Gal(b1-3)GlcNAc(b1-3)[Gal(b1-4)GlcNAc(b1-6)]Gal(b1-4)Glc
Outline: as §1

[35] = biological target: Neu5Ac(a2-6)Gal(b1-4)GlcNAc
Outline: as §1

[36] = biological target: Neu5Ac(a2-6)Gal(b1-4)GlcNAc(b1-2)Man(a1-3)[Neu5Ac(a2-6)Gal(b1-4)GlcNAc(b1-2)Man(a1-6)]Man(b1-4)GlcNAc(b1-4)[Fuc(a1-6)]GlcNAc
Outline: as §1

[37] = biological target: Neu5Ac(a2-6)Gal(b1-4)GlcNAc(b1-3)GalNAc
Outline: as §1

[38] = biological target: Neu5Ac(a2-6)Gal(b1-4)GlcNAc(b1-6)[Gal(b1-3)GlcNAc(b1-3)]Gal(b1-4)Glc
Outline: as §1

[39] = biological target: Neu5Ac(a2-8)Neu5Ac(a2-3)Gal(b1-4)Glc
Outline: as §1

[40] = biological target: Neu5Gc(a2-3)Gal(b1-4)GlcNAc(b1-3)Gal(b1-4)GlcNAc(b1-2)Man(a1-3)[Neu5Gc(a2-3)Gal(b1-4)GlcNAc(b1-3)Gal(b1-4)GlcNAc(b1-2)Man(a1-6)]Man(b1-4)GlcNAc(b1-4)GlcNAc
Outline: as §1

[41] = biological target: Neu5Gc(a2-8)Neu5Gc(a2-6)Gal(b1-4)GlcNAc
Outline: as §1

B1: Tamarinin (protein)
chain: CDDSARAGNIVVYWGQGGSDNSEGSLKEACKSGHYNMIVLQQLIVYDDGRDPDLNLGAHCSDCTKLEEQIKYCQNKDIKILLQIGQVVPTQEDVKDVTKNLSEYLLKNFFSGKSGPLGEVYLNGIDIASVPEGNNLKFDELVEALNDSSTERRIYLSASPLCVYPDYYLNKAIQTEKLDFLFVQFFYQNPCIYTEGNPENLFEAMKTWTKNVPESMIFMALPATPNLDGYIPPRVLNKEILPAVSEASNFAGVMIFDRYFDRFRKYSSKIK
- glycan array binding signal (z-score) [1]: 0.79
- glycan array binding signal (z-score) (Fuc(a1-2)Gal(b1-4)Glc6S): -0.241
- glycan array binding signal (z-score) [2]: -0.361
- glycan array binding signal (z-score) [3]: 0.146
- glycan array binding signal (z-score) [4]: 4.01
- glycan array binding signal (z-score) [5]: -0.458
- glycan array binding signal (z-score) [6]: 4.89
- glycan array binding signal (z-score) (Fuc(a1-2)Gal6S(b1-4)Glc): -0.164
- glycan array binding signal (z-score) (Fuc(a1-2)[Gal(a1-3)]Gal): -0.275
- glycan array binding signal (z-score) [7]: -0.388
- glycan array binding signal (z-score) [8]: -0.292
- glycan array binding signal (z-score) [9]: -0.377
- glycan array binding signal (z-score) [10]: 0.223
- glycan array binding signal (z-score) [11]: -0.129
- glycan array binding signal (z-score) [12]: -0.154
- glycan array binding signal (z-score) (Gal(a1-2)Gal): -0.001
- glycan array binding signal (z-score) (Gal(a1-3)Gal(b1-3)GlcNAc): -0.375
- glycan array binding signal (z-score) (Gal(b1-3)Gal(b1-4)GlcNAc): 11.2
- glycan array binding signal (z-score) [13]: -0.135
- glycan array binding signal (z-score) [14]: 4.61
- glycan array binding signal (z-score) [15]: 1.45
- glycan array binding signal (z-score) [16]: 3.52
- glycan array binding signal (z-score) [17]: -0.371
- glycan array binding signal (z-score) [18]: 2.92
- glycan array binding signal (z-score) [19]: -0.455
- glycan array binding signal (z-score) [20]: 0.79
- glycan array binding signal (z-score) [21]: -0.24
- glycan array binding signal (z-score) [22]: -0.238
- glycan array binding signal (z-score) (Gal6S(b1-4)GlcNAc6S): -0.214
- glycan array binding signal (z-score) (GalNAc3S(b1-4)GlcNAc): 2.59
- glycan array binding signal (z-score) (GalNAc6S(b1-4)GlcNAc): 2.4
- glycan array binding signal (z-score) [23]: -0.232
- glycan array binding signal (z-score) (Glc(a1-6)Glc(a1-6)Glc): -0.034
- glycan array binding signal (z-score) [24]: 0.415
- glycan array binding signal (z-score) (GlcA(b1-6)Gal): 0.165
- glycan array binding signal (z-score) [25]: -0.061
- glycan array binding signal (z-score) [26]: -0.332
- glycan array binding signal (z-score) (GlcNAc(b1-3)Man): 0.095
- glycan array binding signal (z-score) [27]: 14.1
- glycan array binding signal (z-score) [28]: -0.298
- glycan array binding signal (z-score) (Man(a1-3)[Man(a1-6)]Man): 0.04
- glycan array binding signal (z-score) [29]: -0.295
- glycan array binding signal (z-score) [30]: 3.05
- glycan array binding signal (z-score) [31]: -0.352
- glycan array binding signal (z-score) [32]: -0.251
- glycan array binding signal (z-score) [33]: -0.371
- glycan array binding signal (z-score) [34]: -0.386
- glycan array binding signal (z-score) [35]: -0.341
- glycan array binding signal (z-score) [36]: -0.131
- glycan array binding signal (z-score) [37]: 5.41
- glycan array binding signal (z-score) [38]: -0.361
- glycan array binding signal (z-score) [39]: -0.395
- glycan array binding signal (z-score) [40]: -0.36
- glycan array binding signal (z-score) [41]: -0.477
